Five compounds from PubChem BioAssay can be followed below.

Calls of active or inactive are those of the source. Unless noted, how the calls were made is not given here.

The nature of assay [1]: compounds binding Alexa647 anti-His antibody – biochemical, small-molecule microarray, 635 nm fluorescence, artefact control for SMM control protein annotation, primary screen (AID 1128).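 Further: score merges feature fluorescence with signal-to-noise for each printed compound spot.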 The settings on record: higher = more signal.
Assay [2] relates to Human papillomavirus type 1a E7 protein (residues 1-88). Description: HPV1a E7 small-molecule binders, primary screen, biochemical, small-molecule microarray, residues 1-88, 635 nm (AID 1129). The settings on record: small-molecule microarray binding, fluorescence 635 nm; higher = more signal.
The target in assay [3] is Focal adhesion kinase 1 (Homo sapiens) (UniProt Q05397). Nature of the assay: PTK2 protein binding on printed compound slides – biochemical, small-molecule microarray, 635/667 nm fluorescence, BSA, DTT, primary screen (AID 1130).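 Further: composite of spot emission at 667 nm and signal to noise over triplicate slides.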 The settings on record: 635 nm fluorescence, higher = more signal.
Focal adhesion kinase 1 (Homo sapiens), sequence (Q05397 whole entry, looked up): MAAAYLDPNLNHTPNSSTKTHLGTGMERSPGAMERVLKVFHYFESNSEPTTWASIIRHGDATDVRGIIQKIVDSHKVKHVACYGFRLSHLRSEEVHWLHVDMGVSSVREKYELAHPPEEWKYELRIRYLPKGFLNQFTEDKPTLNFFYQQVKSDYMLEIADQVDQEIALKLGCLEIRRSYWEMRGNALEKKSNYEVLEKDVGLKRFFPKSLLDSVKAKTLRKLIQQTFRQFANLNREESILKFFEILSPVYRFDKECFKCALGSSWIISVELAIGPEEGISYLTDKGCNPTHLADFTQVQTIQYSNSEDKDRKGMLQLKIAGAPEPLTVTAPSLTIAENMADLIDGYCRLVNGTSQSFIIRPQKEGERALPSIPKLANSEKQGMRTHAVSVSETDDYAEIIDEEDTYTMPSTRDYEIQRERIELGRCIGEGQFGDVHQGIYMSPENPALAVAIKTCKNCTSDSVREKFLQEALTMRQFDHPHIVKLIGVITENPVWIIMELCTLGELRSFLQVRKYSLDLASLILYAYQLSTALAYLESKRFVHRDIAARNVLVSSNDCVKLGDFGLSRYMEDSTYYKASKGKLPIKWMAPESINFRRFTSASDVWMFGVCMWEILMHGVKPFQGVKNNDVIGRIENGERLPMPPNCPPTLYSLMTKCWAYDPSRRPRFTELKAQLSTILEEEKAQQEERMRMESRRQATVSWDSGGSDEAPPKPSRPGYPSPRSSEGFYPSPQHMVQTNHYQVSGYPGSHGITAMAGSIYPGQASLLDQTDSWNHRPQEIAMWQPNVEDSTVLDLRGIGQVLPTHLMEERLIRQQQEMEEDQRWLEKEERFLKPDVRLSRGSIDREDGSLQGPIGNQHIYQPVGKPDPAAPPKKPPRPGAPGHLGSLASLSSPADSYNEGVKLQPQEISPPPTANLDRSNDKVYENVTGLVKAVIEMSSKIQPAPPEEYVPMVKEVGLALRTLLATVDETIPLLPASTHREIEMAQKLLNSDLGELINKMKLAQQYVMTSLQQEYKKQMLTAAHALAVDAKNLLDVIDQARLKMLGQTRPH
For assay [4], the system named is Fibrinogen (Alexa647-labelled). Description: Alexa647-fibrinogen binding to printed small molecules – biochemical, small-molecule microarray, 635/667 nm fluorescence, artefact control for SMM control-protein annotation, profiling panel (AID 1131).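 Further: z-score merges 667 nm fluorescence with per-spot signal-to-noise over triplicate slides.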 The settings on record: fibrinogen-A647 binding fluorescence, higher = more signal.
The target in assay [5] is Follistatin (Homo sapiens) (UniProt P19883). Description: FST protein binding to printed compounds – biochemical, small-molecule microarray, 635/667 nm fluorescence, primary screen (AID 1132). The settings on record: 635 nm fluorescence, higher = more signal.
Follistatin (Homo sapiens), sequence (P19883 whole entry, looked up): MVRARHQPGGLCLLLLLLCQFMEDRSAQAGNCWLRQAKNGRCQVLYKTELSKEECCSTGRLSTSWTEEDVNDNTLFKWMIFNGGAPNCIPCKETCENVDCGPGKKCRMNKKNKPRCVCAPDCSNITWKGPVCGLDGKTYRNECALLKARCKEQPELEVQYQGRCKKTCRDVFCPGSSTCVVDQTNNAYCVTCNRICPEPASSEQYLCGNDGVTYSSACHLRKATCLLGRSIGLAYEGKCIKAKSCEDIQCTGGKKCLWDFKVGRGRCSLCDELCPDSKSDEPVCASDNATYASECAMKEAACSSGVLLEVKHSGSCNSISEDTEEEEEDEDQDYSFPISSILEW
The target of assay [6] is Fibroblast growth factor 2 (Homo sapiens) (UniProt P09038). Nature of the assay: basic fibroblast growth factor binding to printed compounds – biochemical, small-molecule microarray, 635/667 nm fluorescence, primary screen (AID 1133). The settings on record: FGF2, fluorescence 635/667, higher = more signal.
Fibroblast growth factor 2 (Homo sapiens), sequence (P09038 whole entry, looked up): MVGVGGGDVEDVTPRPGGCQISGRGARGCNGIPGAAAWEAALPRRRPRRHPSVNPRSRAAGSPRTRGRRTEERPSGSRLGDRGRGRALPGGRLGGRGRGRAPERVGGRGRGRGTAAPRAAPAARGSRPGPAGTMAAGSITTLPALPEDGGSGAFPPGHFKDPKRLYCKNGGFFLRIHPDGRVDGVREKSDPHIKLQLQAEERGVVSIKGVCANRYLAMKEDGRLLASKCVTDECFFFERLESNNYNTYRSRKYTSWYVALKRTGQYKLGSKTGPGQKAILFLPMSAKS
Assay [7] in a line: JC-1 mitochondrial potential readout, lung cancer cells – cell-based, A549, JC-1 fluorescence, basal, 24 h, 100 nL, profiling panel (AID 1138).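 Further: A549 lung adenocarcinoma cells under basal conditions with no added stimulus; test concentration not given here.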 The settings on record: higher = more signal.
The test system of a further assay is Lefty1. Nature of the assay: Lefty1 protein binding to printed compounds – biochemical, small-molecule microarray, 635/667 nm fluorescence, primary screen (AID 1139). The settings on record: fluorescence 635/667, higher = more signal.
Assay [8] relates to wheat germ agglutinin (Triticum aestivum), Alexa647-labelled. Nature of the assay: Alexa647-WGA lectin binding to printed small molecules – biochemical, small-molecule microarray, 635/667 nm fluorescence, artefact control for SMM control-protein annotation, profiling panel (AID 1140).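 Further: score merges 667 nm feature emission with signal to noise over triplicate slides.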 The settings on record: WGA-A647 binding, 635 nm fluorescence, higher = more signal.
Assay [9] addresses Luciferin 4-monooxygenase (Photinus pyralis) (UniProt P08659). Description: inhibition of purified Photinus pyralis luciferase – biochemical, luminescence, purified enzyme, 2006 set, primary screen (AID 1141).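 Further: cell-free assay with purified firefly luciferase at 100 ng per well in PBS; test concentration not given here.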 The settings on record: purified firefly luciferase, SteadyGlo luminescence, 30 min; higher = more signal, called active from +8 up or from −8 down.
Assay [10] concerns Wnt5a (protein binding on small-molecule microarray). Description: small molecules binding Wnt5a protein – biophysical, small-molecule microarray, 635/667 nm fluorescence, primary screen (AID 1142).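 Further: fluorescence read at 667 nm with signal to noise per printed feature.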 The settings on record: 635 nm fluorescence, higher = more signal.
Assay [11] can be described thus: ATP-based viability of Huh7 replicon cells – cell-based, CellTiter-Glo luminescence, basal, 48 h, cytotoxicity control for HCV replication inhibitor project, primary screen (AID 1143).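 Further: Huh7 hepatoma cells carrying a hepatitis C replication reporter with no stimulus; test concentration not given here.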 The settings on record: higher = more signal, called active from +8 up or from −8 down.
Assay [12] is described as follows: Pseudomonas biofilm growth suppression – PAO1 strain, BacTiter-Glo luminescence, LB-PBS, primary screen (AID 1144). The settings on record: P. aeruginosa PAO1 biofilm, 12 h, higher = more signal.
Assay [13] is described as follows: basal CRE-LacZ reporter activity in PC12 – cell-based, unstimulated, primary screen (AID 1145). The settings on record: no forskolin, luminescence, 4.5 h, higher = more signal, called active from +8 up or from −8 down.
Assay [14] in a line: forskolin-driven CRE-LacZ activity in PC12 – cell-based, CRE-LacZ reporter, forskolin-stimulated, primary screen (AID 1146).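 Further: PC12 cells with 6xCRE LacZ reporter stimulated by forskolin 10 µM; beta-galactosidase reporter signal reflecting CREB driven transcription.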 The settings on record: luminescence, 4.5 h, higher = more signal, called active from +8 up or from −8 down.
Assay [15] has as its target Streptavidin (Streptomyces avidinii) (UniProt P22629). Nature of the assay: compounds binding control protein streptavidin – biophysical, small-molecule microarray, 635/667 nm fluorescence, artefact control for SMM compound annotation, primary screen (AID 1147).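 Further: signal reflects streptavidin binding to arrayed compounds as a control protein.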 The settings on record: higher = more signal.
A short description of assay [16]: probe aInhba binding on compound microarray – biochemical, small-molecule microarray, 635/667 nm fluorescence, primary screen (AID 1148).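 Further: score merges 667nm spot fluorescence with signal-to-noise for antibody binding to printed compounds.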 The settings on record: higher = more signal.
Assay [17] addresses Torsin-1A (Homo sapiens) (UniProt O14656). Nature of the assay: TOR1A wild-type binding on microarray – cell lysate, small-molecule microarray, lysate, 635/667 nm, primary screen (AID 1149). The settings on record: COS7 hTOR1A-WT lysate, 635 nm fluorescence, higher = more signal.
Assay [18] has the same target. Nature of the assay: torsin A mutant lysate binding on microarrays – cell lysate, small-molecule microarray, COS7 lysate, 635/667 nm fluorescence, primary screen (AID 1150).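 Further: score pools 667 nm emission and signal to noise measuring lysate protein binding.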 The settings on record: COS7 hTOR1A mutant lysate, 635 nm fluorescence, higher = more signal.
The test system of assay [19] is Sonic hedgehog protein (Shh). Nature of the assay: Sonic hedgehog microarray binding compounds – biochemical, small-molecule microarray, 635/667 nm fluorescence, primary screen (AID 1151).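 Further: Shh protein binding to compounds spotted on small-molecule microarray slides; score combines spot fluorescence intensity with signal-to-noise across triplicate slides.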 The settings on record: 635 nm fluorescence, higher = more signal.

Luciferin 4-monooxygenase (Photinus pyralis), sequence (P08659 whole entry, looked up): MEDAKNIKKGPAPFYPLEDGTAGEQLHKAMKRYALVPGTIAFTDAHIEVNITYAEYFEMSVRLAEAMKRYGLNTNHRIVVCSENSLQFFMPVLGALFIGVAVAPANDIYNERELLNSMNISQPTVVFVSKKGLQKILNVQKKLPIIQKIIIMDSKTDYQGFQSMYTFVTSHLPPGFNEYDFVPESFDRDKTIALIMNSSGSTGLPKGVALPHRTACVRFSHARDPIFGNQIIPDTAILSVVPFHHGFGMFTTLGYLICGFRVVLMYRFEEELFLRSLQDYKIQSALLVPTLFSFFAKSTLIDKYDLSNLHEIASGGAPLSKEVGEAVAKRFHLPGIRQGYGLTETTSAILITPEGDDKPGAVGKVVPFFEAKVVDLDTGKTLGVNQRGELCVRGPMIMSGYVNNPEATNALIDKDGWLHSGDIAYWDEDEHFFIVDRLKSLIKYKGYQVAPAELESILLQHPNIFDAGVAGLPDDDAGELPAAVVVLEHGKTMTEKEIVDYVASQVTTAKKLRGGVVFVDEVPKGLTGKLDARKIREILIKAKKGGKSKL
Torsin-1A (Homo sapiens), sequence (O14656 whole entry, looked up): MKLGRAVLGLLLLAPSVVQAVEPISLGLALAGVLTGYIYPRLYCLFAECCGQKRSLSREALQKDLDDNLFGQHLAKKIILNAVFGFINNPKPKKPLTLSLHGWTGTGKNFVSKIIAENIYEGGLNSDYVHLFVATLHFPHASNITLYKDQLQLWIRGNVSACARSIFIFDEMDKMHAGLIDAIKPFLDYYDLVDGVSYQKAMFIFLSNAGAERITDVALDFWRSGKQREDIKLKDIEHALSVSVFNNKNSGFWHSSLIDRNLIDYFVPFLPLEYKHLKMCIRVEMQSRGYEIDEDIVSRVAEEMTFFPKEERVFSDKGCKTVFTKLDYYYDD
Streptavidin (Streptomyces avidinii), sequence (P22629 whole entry, looked up): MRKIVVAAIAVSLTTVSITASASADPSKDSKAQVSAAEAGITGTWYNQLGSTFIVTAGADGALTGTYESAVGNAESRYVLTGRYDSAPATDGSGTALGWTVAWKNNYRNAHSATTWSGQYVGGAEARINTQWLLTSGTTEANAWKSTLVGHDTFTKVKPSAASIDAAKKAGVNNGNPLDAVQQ

Regarding `O=C1[C@H]2[C@H]3[C@H](O)[C@H](O)CC(=NO[C@@H]4O[C@H](CO)[C@@H](O)[C@H](O)[C@H]4O)[C@H]3CC[C@H]2C(=O)N1C1CCCCC1`, the composite z-score in assay [1] was 0.648; in assay [2] it was 1.16; in assay [3], 0.84; in assay [4] it was 0.402; in assay [5], -0.384; in [6], -0.0148. In addition, the composite z-score with Lefty1 was 0.625; in [8] it was 0.183; in assay [10] it was -0.0314; in [15], -0.534; in [16], -0.0313; with Torsin-1A (Homo sapiens) [17] it was 1.03. The composite z-score with Torsin-1A (Homo sapiens) [18] came to 0.843; in [19], 0.61. The z-score was -0.0288 in assay [7]; 0.23 (inactive) in assay [9]; 0.582 (inactive) in assay [11]; 0.423 (inactive) in assay [12]; -0.0175 (inactive) in [13]; 0.234 (inactive) in [14].

In the case of `COCCCNC(=O)[C@@]1(Sc2ccc(C)cc2)CC(=O)N(Cc2ccccc2)[C@@H]1c1ccc(CO)cc1I`, the composite z-score in assay [1] was 0.101; in [2], 0.264; in [3], -0.303; in [4], -0.154; in assay [5] it was -0.191; in [6] it was -0.376. Further, the composite z-score is -1.13 with Lefty1; -0.308 in assay [8]; 0.129 in assay [10]; -0.684 in [15]; 0.106 in assay [16]; 0.234 with Torsin-1A (Homo sapiens) [17]. Besides, the composite z-score with Torsin-1A (Homo sapiens) [18] is 0.0773; in [19], -0.772. Moreover, the z-score in assay [7] is 1.63; in [9], -0.848 (inactive); in [11], -1.25 (inactive); in assay [12] it was 0.501 (inactive); in assay [13] it was -0.232 (inactive); in [14], 1.48 (inactive).

As for `CC(C)[Si]1(C(C)C)O[C@@H](c2ccccc2)c2cc(C3CC3)nc(-c3ccccc3)c21`, the composite z-score was -0.829 in assay [1]; -0.466 in [2]; -0.925 in assay [3]; 0.412 in [4]; -0.165 in [5]; -0.246 in assay [6]. The composite z-score was -0.198 in the assay with Lefty1; 0.105 in assay [8]; -0.0654 in assay [10]; 0.0887 in assay [15]; -0.207 in assay [16]; -1 with Torsin-1A (Homo sapiens) [17]. Further, the composite z-score was -0.124 with Torsin-1A (Homo sapiens) [18] and 0.397 in assay [19]. The z-score in assay [7] was -0.271; in assay [9], -0.471 (inactive); in assay [11] it was 0.414 (inactive); in assay [12], -0.134 (inactive); in assay [13], -0.258 (inactive); in assay [14], -0.541 (inactive).

With `CCc1cc2c(nc1CC)CCN(CCC(C)=NOC(C)CN1CCCc3nc(C)c(C)cc31)C2` (stereo not given), the composite z-score in assay [1] was -0.295; in [2], 0.973; in [3], 0.63; in [4], 0.398; in assay [5], 1.31; in assay [6], 0.631. For the same compound, the composite z-score with Lefty1 amounted to 1.29; in assay [8], 0.467; in assay [10] it was 0.56; in [15], 0.854; in [16], 0.341; in the assay with Torsin-1A (Homo sapiens) [17], 1.31. The composite z-score with Torsin-1A (Homo sapiens) [18] came out at 0.748; in assay [19], 1.35. In addition, the z-score was 1.2 in assay [7]; 0.62 (inactive) in assay [9]; -0.0844 (inactive) in assay [11]; -0.129 (inactive) in [12]; 1.14 (inactive) in assay [13]; 0.534 (inactive) in [14].

In the case of `CCOC(=O)C1=CCC(c2cc3ccccc3[nH]2)NC1` (stereo not given), the composite z-score in [1] was 0.693; in assay [2], 1.13; in assay [3] it was 1.22; in assay [4], -0.288; in [5], 1.12; in [6], -0.356. The composite z-score was -0.439 in the assay with Lefty1; 1.06 in assay [8]; 0.109 in [10]; 0.338 in assay [15]; 0.029 in [16]; 0.661 with Torsin-1A (Homo sapiens) [17]. Further, the composite z-score with Torsin-1A (Homo sapiens) [18] is 0.449; in assay [19], -0.402. For the same compound, the z-score in assay [7] is 0.642; in assay [9], -3.19 (inactive); in [11], -2.83 (inactive); in [12] it was 0.756 (inactive); in assay [13] it was 0.369 (inactive); in [14], 0.464 (inactive).
